Our source for the growth values is PubChem BioAssay (NCI).

Some test systems named below: HCT-15 colon; HT29 colon; SNB-75 CNS; SNB-19 CNS; U251 CNS; PC-3 prostate; SK-MEL-5 melanoma; UACC-62 melanoma; LOX IMVI melanoma; SK-MEL-28 melanoma; SK-MEL-2 melanoma; EKVX NSCLC; SN12C renal; UO-31 renal; TK-10 renal; ACHN renal; CAKI-1 renal; A498 renal; CCRF-CEM leukemia; MOLT-4 leukemia.
Assay in all cases: NCI-60 one-dose screen, 48 h (100 = growth as untreated, 0 = no growth, -100 = all killed)
Conditions in all cases: 10 µM unless noted

The panel holds about 83,000 compounds, 20% with a hit somewhere; the sample as a whole holds those more often.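 Percent growth is the endpoint: 0 to 100 indicates growth inhibition (40 means 60% inhibition), 0 means no net growth, and negative values indicate cell death.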 Values without a mark were called inactive. Activity calls are given as the source filed them. Rule for the calls: active = growth percent below 10; inactive = the rest.

In the case of `CS(=O)(=O)c1cccc(-c2c(-c3cccc(OS(N)(=O)=O)c3)nc3sccn23)c1`, the growth in the test with HCT-15 colon was 104%; in the test on HT29 colon it was 107%; in the test with SNB-75 CNS, 70.8%; with SNB-19 CNS, 97.5%; in the test with U251 CNS it was 100%; with PC-3 prostate it was 106%. Also, the growth with SK-MEL-5 melanoma is 96.6%; with UACC-62 melanoma it was 94%; in the test with LOX IMVI melanoma it was 95.6%; with SK-MEL-28 melanoma it was 112%; in the test on SK-MEL-2 melanoma, 117%; in the test on EKVX NSCLC it was 95.3%. Also, the growth is 102% with SN12C renal; 75.5% in the test with UO-31 renal; 108% in the test on TK-10 renal; 99.2% in the test on ACHN renal; 81.2% with CAKI-1 renal; 100% in the test with A498 renal. The growth is 107% with CCRF-CEM leukemia and 105% in the test on MOLT-4 leukemia.
With `Cn1ccc2c3c(ccc21)CC3=O`, the growth with HCT-15 colon is 105%; in the test on HT29 colon, 116%; with SNB-75 CNS it was 97.7%; in the test on SNB-19 CNS, 105%; with U251 CNS it was 111%; with PC-3 prostate it was 110%. Besides, the growth in the test on SK-MEL-5 melanoma was 115%; in the test on UACC-62 melanoma, 99.1%; in the test on LOX IMVI melanoma, 119%; in the test with SK-MEL-28 melanoma, 112%; with SK-MEL-2 melanoma, 126%; with EKVX NSCLC, 103%. Moreover, the growth was 106% with SN12C renal; 107% in the test with UO-31 renal; 124% with TK-10 renal; 111% in the test on ACHN renal; 92.3% in the test with CAKI-1 renal; 92.6% in the test with A498 renal. For the same molecule, the values for the growth in the test with CCRF-CEM leukemia and with MOLT-4 leukemia were 111% and 88.9%, respectively.
With `CN(C)Cc1ccc(NC(=O)c2cncc(C#Cc3cnc(N)c4ncccc34)c2)cc1F`, the growth was -55.7% (active) with HCT-15 colon; 3.71% (active) in the test on HT29 colon; 123% in the test on SNB-75 CNS; 87.2% in the test on SNB-19 CNS; 74.8% with U251 CNS; 75.2% in the test with PC-3 prostate. For the same molecule, the growth is 77.3% in the test with SK-MEL-5 melanoma; 94.2% in the test with UACC-62 melanoma; -65% (active) in the test with LOX IMVI melanoma; -48.2% (active) in the test on SK-MEL-28 melanoma; 88.6% with SK-MEL-2 melanoma; 93.4% in the test with EKVX NSCLC. The growth in the test with SN12C renal was 86.4%; with UO-31 renal, 108%; with TK-10 renal, 141%; in the test with ACHN renal, 61.1%; in the test on CAKI-1 renal, 87.7%; in the test with A498 renal, 73.9%. The growth in the test with CCRF-CEM leukemia was 4.73% (active); with MOLT-4 leukemia it was 76.3%.
Take `N#CC1CCc2c(c(-c3cn[nH]c3C(F)(F)F)nc3c(F)cc4[nH]ncc4c23)C1` (stereo not given): the growth in the test with HCT-15 colon is 86.1%; with HT29 colon, 42.1%; in the test on SNB-75 CNS, -4.91% (active); with SNB-19 CNS, 32.7%; in the test with U251 CNS, 28.9%; in the test with PC-3 prostate, 43.6%. For the same molecule, the growth was 6.54% (active) with SK-MEL-5 melanoma; 8.91% (active) in the test with UACC-62 melanoma; 17.1% in the test on LOX IMVI melanoma; 24.9% in the test with SK-MEL-28 melanoma; -34.6% (active) with SK-MEL-2 melanoma; 57.4% in the test on EKVX NSCLC. Besides, the growth was 25.7% in the test with SN12C renal; 56.8% in the test with UO-31 renal; 19.4% in the test on TK-10 renal; 62.9% in the test on ACHN renal; 25.6% in the test on CAKI-1 renal; -23.3% (active) with A498 renal. Besides, the growth was 29.2% in the test with CCRF-CEM leukemia and 19.8% with MOLT-4 leukemia.
In the case of `COC(=O)/C=C1/SC(=Nc2ccc(C)cc2)N(CCc2c[nH]c3ccc(O)cc23)C1=O`, the growth in the test with HCT-15 colon was 14.7%; in the test on HT29 colon it was 90.9%; with SNB-75 CNS it was 52%; in the test on SNB-19 CNS, 51.8%; in the test with U251 CNS, 34.7%; in the test on PC-3 prostate it was 39%. Besides, the growth is 50.5% in the test with SK-MEL-5 melanoma; 42.2% in the test on UACC-62 melanoma; -17.8% (active) in the test with LOX IMVI melanoma; 48.4% with SK-MEL-28 melanoma; 35.4% in the test with SK-MEL-2 melanoma; 49.6% in the test on EKVX NSCLC. The growth with SN12C renal was 45.4%; in the test on UO-31 renal it was 46.8%; with TK-10 renal, 94.6%; in the test with ACHN renal it was 57.4%; in the test on CAKI-1 renal, 69.9%; with A498 renal, 67.1%. Further, the figures for the growth in the test on CCRF-CEM leukemia and with MOLT-4 leukemia were 1.81% (active) and -8.16% (active), respectively.
Take `CCCCCC(=O)OCC(=O)O[C@@H]1C[C@]2(C(C)C)O[C@@]1(C)[C@@H]1CC[C@@H](C)[C@H]1[C@@H]2OC(=O)/C=C/c1ccccc1`: the growth is 68.8% with HCT-15 colon; 56.1% with HT29 colon; 89% in the test with SNB-75 CNS; 87% in the test on SNB-19 CNS; 65.9% in the test with U251 CNS; 55.5% in the test with PC-3 prostate. The growth with SK-MEL-5 melanoma was 95.7%; with UACC-62 melanoma, 62.1%; in the test with LOX IMVI melanoma it was 68.6%; in the test on SK-MEL-28 melanoma, 101%; in the test with SK-MEL-2 melanoma, 94%; in the test on EKVX NSCLC, 73.8%. Further, the growth in the test on SN12C renal was 19.7%; in the test on UO-31 renal, -80.3% (active); with TK-10 renal, 134%; with ACHN renal it was -24.2% (active); with CAKI-1 renal it was -4.76% (active); in the test with A498 renal, -88.6% (active). The growth in the test on CCRF-CEM leukemia was 59.7%; with MOLT-4 leukemia, 72.1%.
Consider `COc1ccc2[nH]cc(-c3nc(-c4cn(C)c5c(Cl)nccc45)cs3)c2c1`, for which the growth was 0.0691% (active) in the test with HCT-15 colon; 9.12% (active) with HT29 colon; 61.6% in the test with SNB-75 CNS; 79.2% with SNB-19 CNS; 16.3% in the test with U251 CNS; 23.4% in the test on PC-3 prostate. Moreover, the growth with SK-MEL-5 melanoma was 34.5%; with UACC-62 melanoma, 43.8%; with LOX IMVI melanoma it was 21%; in the test with SK-MEL-28 melanoma it was 46%; in the test on SK-MEL-2 melanoma it was 50.9%; with EKVX NSCLC, 73.7%. The growth in the test with SN12C renal was 62.5%; in the test with UO-31 renal it was 36.6%; in the test with TK-10 renal it was 71.1%; with ACHN renal it was 22.6%; in the test with CAKI-1 renal, 60.2%; in the test on A498 renal it was 16%. In addition, the growth in the test on CCRF-CEM leukemia is 22.1%; with MOLT-4 leukemia, 36.2%.
In the case of `C=C(C)[C@@H]1CC[C@]2(C(=O)NCC#CCN3CCN(C)CC3)CC[C@]3(C)[C@H](CC[C@@H]4[C@@](C)(CCC#N)[C@H](C(=C)C)CC[C@]43C)[C@@H]12`, the growth with HCT-15 colon was 20%; in the test with HT29 colon, -12.7% (active); in the test with SNB-75 CNS it was 64.7%; in the test with SNB-19 CNS, 78.2%; in the test on U251 CNS it was 45.3%; in the test with PC-3 prostate, 35.5%. Also, the growth in the test with SK-MEL-5 melanoma was 64.6%; in the test with UACC-62 melanoma, -8.49% (active); in the test with LOX IMVI melanoma it was 10.4%; in the test with SK-MEL-28 melanoma, 78.1%; in the test on SK-MEL-2 melanoma it was 91.8%; with EKVX NSCLC it was 52.1%. Further, the growth with SN12C renal is 69.2%; in the test with UO-31 renal, 51.6%; in the test with TK-10 renal, 80.4%; in the test with ACHN renal, 70.8%; with CAKI-1 renal it was 57.7%; with A498 renal it was 57.5%. In addition, the growth with CCRF-CEM leukemia is 51.3%; in the test with MOLT-4 leukemia, 10.9%.
